Results filed as inconclusive are left out. Activity calls are given as the source filed them. Unless noted, calls follow the shape of the dose curve; as a rule, active = well fitted curve in the direction sought with a large enough effect; inconclusive = small, poorly fitted or top-dose-only effect, or another doubt; inactive = no such curve, though single readings can be large; an effect the other way counts as inactive or inconclusive.
What was measured:
[1] = qHTS of Trypanosoma Brucei Inhibitors: LOPAC Validation (AID 624147); also: 0% is about no effect
Summary of the method: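 In this concentration-response screen, enzyme-free wells defined baseline while DMSO plates tracked drift. Each reaction combined TbPYK, substrate, compound and 130 uM ADP for 45 min at room temperature. Kinase-Glo Plus luminescence gave the signal.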

[2] = Cell Proliferation Assay against the TMD8 Cell Line (AID 651645); conditions: TMD8 DLBCL cell line proliferation/viability; at 46.1 µM (top of the series);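 also: cells exposed to compound for 48 h before reading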
Summary of the method: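 TMD8 ABC DLBCL cells, 500 per well in phenol red-free RPMI with 5% FBS, were treated with compound by pin transfer and incubated 48 hours at 37C, 5% CO2. Viability was read by CellTiter-Glo luminescence, normalised to DMSO (100%) and 9.2 uM bortezomib (0%).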

[3] = Cell Proliferation Assay against the HBL1 Cell Line (AID 651646); conditions: HBL1 DLBCL cells; at 46.1 µM (top of the series);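 also: cells exposed to compound for 48 h before reading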
Summary of the method: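 HBL1, 500 cells/well, RPMI no phenol red + 5% FBS; cpd pinned, 48 h 37C/5% CO2; CellTiter-Glo, 15 min RT, luminescence. % activity: DMSO = 100%, bortezomib 9.2 uM final = 0%.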

[4] = Cell Proliferation Assay against the TMD8 Cell Line (Caspase readout at 8 hrs) (AID 651713);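 also: 0% = DMSO and 100% = 9.2 µM bortezomib caspase signal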
Summary of the method: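 Apoptosis readout: caspase 3/7 luminescence (Caspase-Glo), 15 min RT. Cells: TMD8, 500/well, RPMI + 5% FBS, no phenol red. Exposure 8 h, 37C. % activity vs DMSO = 0, bortezomib 9.2 uM final = 100.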

[5] = qHTS assay for small molecule agonists of the antioxidant response element (ARE) signaling pathway (AID 651741; active = well fitted activation curve with a large enough effect in the signal ratio; the % refers to the signal ratio; also: % of control where 0% means no effect)
Summary of the method: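 HepG2 ARE-bla reporter cells, 2,000/well; 5 h settle at 37 C/5% CO2; compound pin transfer (23 nL, DMSO); 16 h at 37 C; LiveBLAzer B/G FRET substrate, 2 h RT; fluorescence intensity read.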

[6] = qHTS assay for small molecule activators of the p53 signaling pathway (AID 651743; active = well fitted activation curve with a large enough effect in the signal ratio, not every such curve was filed as active; the % refers to the signal ratio; also: % of control where 0% means no effect); conditions: HCT-116 p53RE-bla, beta-lactamase FRET ratio, 16 h; activation: stronger effect = higher value
Summary of the method: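 Reporter: beta-lactamase driven by p53 response elements, stably integrated in HCT-116 cells. Cells seeded at 4,000/well, 5 h preincubation, compound (DMSO) 16 h at 37 C; B/G FRET substrate 2 h RT; fluorescence intensity read.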

[7] = qHTS assay for small molecule activators of the nuclear factor-kappa B (NF-kB) signaling pathway (AID 651749; active = well fitted activation curve with a large enough effect in the signal ratio; the % refers to the signal ratio; also: % of control where 0% means no effect); conditions: NF-kB-bla ME-180 cells, beta-lactamase FRET ratio, 16 h; stronger effect = higher value
Summary of the method: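 NF-kB-bla ME-180 cells, 2,000/well; 23 nL compound or DMSO pinned; 16 hr, 37C/5% CO2; beta-lactamase FRET read-out.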

[8] = S16 Schwann cell PMP22 intronic element firefly luciferase assay (AID 624032); also: nearly all actives have a fitted effect of over 30% in size; also: potency is read from the fitted curve at half-maximal effect
Summary of the method: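 Rat S16 Schwann cells stably carrying firefly luciferase driven by a PMP22 intronic element, in 10% FBS, treated 24 h at 37 C. ONE-Glo luminescence normalized to PTC124 control and DMSO (0%); curves classed by r2, magnitude and activity.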

[9] = S16 Schwann cell PMP22 intronic element beta-lactamase assay (AID 624044; calls by dose curve; also: potency is read from the fitted curve at half-maximal effect; nearly all actives have a fitted effect of over 15% in size)
Summary of the method: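 Beta-lactamase reporter under a PMP22 intronic regulatory element in stable S16 rat Schwann cells; 24 h compound exposure. 460 nm blue signal normalized between DMSO (0%) and potassium clavulanate, with 535 nm FRET tracking viability; curves classed by r2 and response.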

[10] = Cytotoxicity counterscreen for NFkB agonists and antagonists (AID 624476); also: % is scaled to controls: 0 for no effect and ±100 for the full control effect
[11] = qHTS Assay for Identification of Small Molecule Agonists for NFkB Signaling Pathway. (AID 624478);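 also: compounds tested together with TNF alpha at its EC50 of 10 pM; 0% is about no effect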
Summary of the method: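 Read-out: 460/530 nm emission at 405 nm excitation after 2 h LiveBLAzer loading; ME-180 NFkB-bla reporter cells exposed 5 h at 37 C to compounds with 10 pM TNF alpha final.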

[12] = qHTS Assay for Identification of Small Molecule Antagonists for NFkB Signaling Pathway. (AID 624479; calls by dose curve;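 also: pathway stimulated with TNF alpha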; also: potency is read from the fitted curve at half-maximal effect)
[13] = HTS Assay for Allosteric Antagonists of the Human D2 Dopamine Receptor: Hit Validation in HTRF (AID 624455); also: % is scaled to controls: 0 for no effect and ±100 for the full control effect
Summary of the method: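 HTRF read-out; cells stably expressing D1 receptor; hits scored for inhibition of D1-mediated response. Primary screen: calcium flux, force-coupled inducible Hek293 Trex D2 line, antagonism vs EC80 dopamine.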

[14] = molecular target: Luciferin 4-monooxygenase (Photinus pyralis) (UniProt P08659); assay: Biochemical firefly luciferase enzyme assay for NPC (AID 624030);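 also: purified P. pyralis luciferase at 10 nM with luciferin and ATP substrate; 0% = DMSO and -100% = full luciferase inhibition by PTC124 control; nearly all actives have a fitted effect of over 70% in size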
Chain of Luciferin 4-monooxygenase (Photinus pyralis) (P08659 whole entry, looked up): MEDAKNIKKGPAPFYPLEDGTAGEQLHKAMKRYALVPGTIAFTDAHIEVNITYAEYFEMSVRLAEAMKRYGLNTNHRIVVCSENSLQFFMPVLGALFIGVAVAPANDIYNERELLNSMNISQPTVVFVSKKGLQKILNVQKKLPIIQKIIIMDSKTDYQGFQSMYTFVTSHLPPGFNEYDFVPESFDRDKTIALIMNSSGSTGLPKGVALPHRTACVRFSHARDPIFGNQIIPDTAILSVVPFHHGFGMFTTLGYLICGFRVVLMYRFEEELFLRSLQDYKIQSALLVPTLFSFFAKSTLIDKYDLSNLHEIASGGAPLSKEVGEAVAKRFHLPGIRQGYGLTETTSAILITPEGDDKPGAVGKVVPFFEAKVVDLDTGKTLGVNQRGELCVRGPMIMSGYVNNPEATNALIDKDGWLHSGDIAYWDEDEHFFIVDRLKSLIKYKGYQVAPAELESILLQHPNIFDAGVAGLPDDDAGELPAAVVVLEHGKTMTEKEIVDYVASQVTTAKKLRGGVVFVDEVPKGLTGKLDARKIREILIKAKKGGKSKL
Summary of the method: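 Purified P. pyralis luciferase at 10 nM in 50 mM Tris Acetate (final), luminescence read within 5 minutes of enzyme addition to compounds. Activity normalised to PTC124 versus DMSO; concentration-response curves classed by r2, magnitude and activity.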

[15] = molecular target: Glucagon-like peptide 1 receptor (Homo sapiens) (UniProt P43220); assay: qHTS of GLP-1 Receptor Agonists: LOPAC Validation (AID 624148);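 also: 0% is about no effect; higher luminescence signal means agonism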
Chain of Glucagon-like peptide 1 receptor (Homo sapiens) (P43220 whole entry, looked up): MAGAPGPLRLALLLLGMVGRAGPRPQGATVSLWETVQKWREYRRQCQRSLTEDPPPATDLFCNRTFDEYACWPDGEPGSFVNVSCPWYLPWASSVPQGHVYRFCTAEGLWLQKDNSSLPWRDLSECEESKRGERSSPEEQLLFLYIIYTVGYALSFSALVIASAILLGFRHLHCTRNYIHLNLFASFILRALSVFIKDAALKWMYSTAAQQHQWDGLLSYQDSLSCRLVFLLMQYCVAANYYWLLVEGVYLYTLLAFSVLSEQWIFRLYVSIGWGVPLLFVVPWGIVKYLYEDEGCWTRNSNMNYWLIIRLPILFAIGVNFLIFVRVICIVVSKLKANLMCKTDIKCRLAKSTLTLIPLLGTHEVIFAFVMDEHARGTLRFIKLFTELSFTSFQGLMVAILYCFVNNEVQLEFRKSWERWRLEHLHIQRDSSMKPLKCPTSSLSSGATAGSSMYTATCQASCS
Summary of the method: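 HEK293 cells stably co-expressing GLP-1R and a cAMP-responsive luciferase reporter, plated 12 hours before compound, then incubated 4-6 hr at 37 deg C. Luminescence read 12 min after detection reagent.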

[16] = qHTS of Nrf2 Activators: LOPAC Validation (AID 624149); also: 0% is about no effect
Summary of the method: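 AREc32_Fluc cells, 1000/well, OPTI-MEM + 5% FBS, o/n 37 deg C 5% CO2; compound pin-transfer, 24 hr 37 deg C; Steady-Glo 30 min RT, luminescence read.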

In the case of `C[C@]12CCC(=O)C(O)=C1CC[C@@H]1[C@@H]2CC[C@]2(C)C(=O)CC[C@@H]12`, the outcome [1] was “inactive”, the viability (% of control) [2] was 87.8% and the viability, percent of control [3] was 87.5%. For the same compound, the Potency [4] was “inactive”, the Potency [5] was “inactive” and the activation [6] was -6.6% (inactive). For the same compound, the activation [7] was 2.01% (inactive).
In the case of `CNCC[C@H](Oc1cccc2ccccc12)c1cccs1`, the Potency [8] was 20.3 µM (active).
For `CCCSc1ccc2nc(NC(=O)OC)[nH]c2c1`, the Potency [8] was “inactive” and the Potency [9] was 1.07 µM (active).
In the case of `Cn1cc(C2=C(c3cn(C4CCN(Cc5ccccn5)CC4)c4ccccc34)C(=O)NC2=O)c2ccccc21`, the Potency [10] was “inactive”, the outcome [11] was “inactive” and the Potency [12] was 6.68 µM (active). It also gave a viability (% of control) [2] of 3.76% and a viability, percent of control [3] of 33.2%.
Compound `CC(C)n1c(C=C[C@H](O)C[C@H](O)CC(=O)O)c(-c2ccc(F)cc2)c2ccccc21` has a viability (% of control) [2] of 83.4% and a viability, percent of control [3] of 74.8%.
With `COc1cc([C@@H]2c3cc4c(cc3[C@H](O)[C@H]3COC(=O)[C@H]23)OCO4)cc(OC)c1OC` the Potency [8] was 0.0128 µM (active), the Potency [9] was 0.0224 µM (active) and the Potency [10] was “inactive”.
With `O=c1c(O)c(-c2ccc(O)c(O)c2)oc2cc(O)cc(O)c12` the Potency [12] was 14.9 µM (active), the viability (% of control) [2] was 46.1% and the viability, percent of control [3] was 56.5%.
With `CC[N+](C)(C)c1cccc(O)c1` the Potency [13] was “inactive”.
For `C[C@@H]1[C@@H](C(=O)C[C@H]2O[C@@H]3O[C@]4(C)CC[C@@H]5[C@H](C)CC[C@@H]([C@H]2C)[C@@]35OO4)O[C@@H]2O[C@]3(C)CC[C@H]4[C@H](C)CC[C@@H]1[C@@]24OO3`, the Potency [10] was “inactive”, the outcome [11] was “inactive” and the Potency [12] was “inactive”. The viability (% of control) [2] was 6.12%, the viability, percent of control [3] was 21.3% and the Potency [4] was “inactive”.
For `CC(C)=CCOc1c2occc2cc2ccc(=O)oc12`, the Potency [14] was “inactive”, the outcome [1] was “inactive” and the outcome [15] was “inactive”. The outcome [16] was “inactive” and the Potency [13] was “inactive”.

— PubChem BioAssay (NCATS)
